MITF primary – MITF inhibitors, primary screen, biochemical, AlphaScreen, human | Microphthalmia-associated transcription factor (Homo sapiens), O75030 | AlphaScreen MITF homodimerization, bead proximity signal | inhibition, % at 2.6 µM | hit rate 0.91% among 650,000; in the data active = inhibition above about 50%
Target sequence (O75030 whole entry, looked up): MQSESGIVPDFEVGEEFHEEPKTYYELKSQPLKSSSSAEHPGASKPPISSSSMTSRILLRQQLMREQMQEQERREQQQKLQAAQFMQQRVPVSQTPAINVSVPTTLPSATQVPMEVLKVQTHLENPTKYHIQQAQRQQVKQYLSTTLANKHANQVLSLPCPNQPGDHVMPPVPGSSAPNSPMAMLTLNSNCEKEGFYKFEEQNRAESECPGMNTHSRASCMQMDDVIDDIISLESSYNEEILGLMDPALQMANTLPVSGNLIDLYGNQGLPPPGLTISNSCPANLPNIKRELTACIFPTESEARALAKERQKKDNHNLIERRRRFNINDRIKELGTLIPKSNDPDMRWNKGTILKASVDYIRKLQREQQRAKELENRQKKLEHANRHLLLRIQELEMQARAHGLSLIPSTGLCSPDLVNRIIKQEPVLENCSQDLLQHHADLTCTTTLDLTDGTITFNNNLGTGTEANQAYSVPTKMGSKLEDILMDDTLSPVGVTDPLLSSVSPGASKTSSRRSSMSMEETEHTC
GPR151 ag – activators of human GPR151, primary screen, cell-based, PathHunter beta-arrestin, luminescence. PathHunter beta-arrestin GPR151 cells. activation, % at 11.2 µM. hit rate 1% among 650,000; in the data active = activation above about 4.9%
TEAD-YAP inh – TEAD-YAP interaction inhibition, primary screen, TEAD-YAP interaction inhibitor project, luminescence, HEK-TIYL cells; AID 1259422, 2018; inhibition, % at 9.12 µM; TEAD-Gal4/YAP UAS-luciferase luminescence; hit rate 1.4% among 640,000; in the data active = inhibition above about 32%
FBW7 activator – FBW7 E3 ligase activators, primary screen, biochemical, AlphaScreen, human; F-box/WD repeat-containing protein 7 (Homo sapiens), Q969H0; AlphaScreen FBW7–phospho-cyclin E peptide binding, activator screen; normalized activity (activation), % at 26.1 µM; hit rate 0.13% among 650,000; AID 1259310, 2017; in the data active = normalized activity above about 1.9%;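 note: purified mutant Fbw7 with reduced substrate affinity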
GPR151 conf act – GPR151 activators, triplicate retest, confirmation, cell-based, PathHunter beta-arrestin, luminescence; shares compounds with GPR151 ag; AID 1508609, 2020; 6,700 tested, under 10 active; GPR151 PathHunter beta-arrestin cells, 90 min; % of EA-reagent control over plate median; activation, % at 11.2 µM;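 active = mean percent activation across replicates above the confirmation screen cutoff of 4.91%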
GPR119 ag – GPR119 activators in beta-arrestin cells, counter-screen for GPR151 activator project, cell-based, PathHunter beta-arrestin, luminescence, triplicate; hit rate 0.3% among 6,700; 90 min; 0 = compound-well median, 100 = enzyme-acceptor control; shares compounds with GPR151 ag; activation, % at 11.2 µM;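 active = mean percent activation in the counterscreen above 29.09%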;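 note: counterscreen on off-target GPR119 to flag nonselective hits from the GPR151 activator screen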
Each line names hits and unclear results; the compound was inactive in the other large screens (follow-up assays come after a bar, where shown); ! = not confirmed by another sample. Rows were chosen to be rich in hits. Some 3.5% of all compounds tested hit in one or more screens of this group.

COc1cc2cc(C)c(SCCN3CCOCC3)nc2cc1OC	none
O=[N+]([O-])c1ccc(C2Nc3ccccc3S(=O)(=O)N2Cc2ccccc2)cc1 (stereo not given)	GPR151 ag 6.7 | GPR151 conf act inactive | GPR119 ag inactive
O=C(Oc1ccc([N+](=O)[O-])cc1)C1CC1c1ccccc1 (stereo not given)	none
O=C(CCS(=O)(=O)c1ccccc1)OCc1csc(-c2ccccc2)n1	none
Cc1ccc(N(CC(O)Cn2nc(C)cc2C)S(=O)(=O)c2ccc([N+](=O)[O-])cc2)cc1 (stereo not given)	GPR151 ag 4.9 | GPR151 conf act inactive | GPR119 ag inactive
O=C(CCN1CCc2ccccc2C1)c1ccc2c(c1)OCCO2	none
Cc1ccc(Sc2cc(C(=O)NC3CCC(C)CC3)c3ccccc3n2)cc1 (stereo not given)	none
O=C(NCCCN1CCN(c2ccc(Cl)cc2)CC1)Nc1ccc(F)cc1	none
COc1ccc(-n2nc3c(c2NC(=O)c2c(F)cccc2F)CS(=O)(=O)C3)cc1	GPR151 ag 7.1 | GPR151 conf act inactive | GPR119 ag inactive
COc1ccc(CN2CCC(C(=O)N3CCc4ccccc4C3)CC2)cc1	none
O=C(Nc1ccc2[nH]ncc2c1)[C@@H]1CCCN1C(=O)C(O)c1ccc(Cl)cc1 (stereo not given in full)	GPR151 ag 5.2! | GPR151 conf act inactive | GPR119 ag inactive
CC(NC(=O)c1ccc2c(c1)OCO2)C1CCCO1 (stereo not given)	GPR151 ag 5.5 | GPR151 conf act inactive | GPR119 ag inactive
O=C(NC1CCCCC1)c1ccc(F)c(F)c1	GPR151 ag 5.8 | GPR151 conf act inactive | GPR119 ag inactive
CC1CCCC(C)N1C(=O)c1cc2nc(-c3cccs3)cc(C(F)(F)F)n2n1 (stereo not given)	GPR151 ag 5.4 | GPR151 conf act inactive | GPR119 ag inactive
Cc1cc(NC(=O)C(C)NCc2ccc(F)cc2)no1 (stereo not given)	none
CCOc1cc(C2C(C#N)=C(N)Oc3n[nH]c(-c4ccc(OC)cc4)c32)cc(Br)c1OC(=O)N1CCOCC1 (stereo not given)	none
Cc1ccc(NC(=O)C2CCN(S(C)(=O)=O)CC2)cc1	GPR151 ag 10.0 | GPR151 conf act inactive | GPR119 ag inactive
O=[N+]([O-])c1cc(CNCc2ccccc2)ccc1N1CCCCC1	GPR151 ag 5.6 | GPR151 conf act inactive | GPR119 ag inactive
COc1ccc([N+](=O)[O-])cc1NC(=O)CCN1CCN(C/C=C/c2ccccc2)CC1	none
O=C(N/N=C/c1ccc([N+](=O)[O-])cc1)c1cccs1	none
Cc1nnc(NC(=O)CC2c3ccccc3Oc3ccccc32)s1	none
O=C1CCCN1CCCNc1nc(NCCN2CCOCC2)c2ncn(CCN3CCCC3=O)c2n1	GPR151 ag 6.4 | GPR151 conf act inactive | GPR119 ag inactive
COc1ccc(C)cc1NC(=S)N1CCN(c2ccccn2)CC1	GPR151 ag 5.1 | GPR151 conf act inactive | GPR119 ag inactive
C[C@H](c1ccccc1)n1c(=O)[nH]c2ncc(-c3ccc(C(=O)N4CCN(C)CC4)cc3)nc21	none
COCCNC(=O)c1ccc(CN2CCC(Cc3ccccc3)CC2)cc1	GPR151 ag 5.0 | GPR151 conf act inactive | GPR119 ag inactive
FC(F)(F)c1cccc(CNc2nc(Nc3ccncc3)nc3c2ncn3-c2ccsc2)c1	none
COc1ccc(Nc2nc(C)cc(NCC3CCCO3)n2)cc1 (stereo not given)	none
CCNc1nc(NCCN2CCOCC2)c2ncn(-c3ccsc3)c2n1	GPR151 ag 6.5, TEAD-YAP inh 33.5 | GPR151 conf act inactive | GPR119 ag inactive
CCOC(=O)c1[nH]c(C)c(C(=O)OCC(=O)NC(=O)Nc2ccc3c(c2)OCCO3)c1C	none
CC/C(C)=N/Nc1nc2c(c(=O)[nH]c(=O)n2C)n1CCC(C)C	none
O=C(NC1CCCC1)C(c1ccncc1)N(C(=O)NCc1cccs1)c1ccncc1 (stereo not given)	GPR151 ag 10 | GPR151 conf act inactive | GPR119 ag inactive
CCCc1cc(=O)[nH]c(SCC(=O)NC(C)c2ccccc2)n1 (stereo not given)	none
CCC(C)NC(=O)C1=CC(c2ccc(OC)c(OC)c2)=NS(=O)(=O)N1C (stereo not given)	none
Cc1ncn(-c2ccc(Nc3cc(-c4cccc(N5CCOCC5)c4)ccn3)cc2)n1	none
CC1CCc2c(sc(NC(=O)c3ccccc3F)c2C(=O)N2CCN(C)CC2)C1 (stereo not given)	none
COc1ccc(CNC(=O)c2ccc3c(c2)NC(=O)CS3)cc1	none
C=CCn1c(=O)c2ccccc2n2c(SCC(=O)Nc3ccccc3C(=O)OC)nnc12	GPR151 ag 5.0 | GPR151 conf act inactive | GPR119 ag inactive
OCCNc1nc(Nc2ccccc2)nc2c1ncn2-c1ccsc1	GPR151 ag 5.1, TEAD-YAP inh 58.8 | GPR151 conf act inactive | GPR119 ag inactive
COc1ccc(S(=O)(=O)Nc2ccc(F)c(F)c2)cc1C	GPR151 ag 13.8 | GPR151 conf act inactive | GPR119 ag inactive
NNC(=O)/C(=C/c1ccc2c(c1)OCO2)NC(=O)c1ccccc1Cl	none
CC(C)NS(=O)(=O)c1ccc(NC(=O)c2ccco2)cc1	none
CCCCCCn1c(N/N=C/c2ccc([N+](=O)[O-])cc2)nc2c1c(=O)[nH]c(=O)n2C	GPR151 ag 5.9 | GPR151 conf act inactive | GPR119 ag inactive
Clc1ccc(OCCn2cncn2)cc1	GPR151 ag 6.4 | GPR151 conf act inactive | GPR119 ag inactive
O=C(Cn1cc2c(n1)CCCC2)N1CCCCC1	none
CC(C)N(CCNc1nc(NCCN2CCOCC2)nc2c1ncn2Cc1ccc(C(F)(F)F)cc1)C(C)C	GPR151 ag 6.4 | GPR151 conf act inactive | GPR119 ag inactive
COc1ccc(NC(=O)CCC(=O)Oc2ccc(C)cc2)cc1	GPR151 ag 16 | GPR151 conf act inactive | GPR119 ag inactive
CCC(C)(C)NC(=O)CN(C(=O)CCC(=O)Nc1nccs1)c1ccccc1C	none
CCc1ccc(C2C(C(C)=O)=C(O)C(=O)N2CCNCCO)cc1 (stereo not given)	GPR151 ag 5.4 | GPR151 conf act inactive | GPR119 ag inactive
CCSC1=NN2C(=O)NC(C(F)(F)F)(C(F)(F)F)N=C2S1	none
CCN1CCN(S(=O)(=O)c2ccc3c(c2)SC(C)CN3C(C)=O)CC1 (stereo not given)	GPR151 ag 6.1 | GPR151 conf act inactive | GPR119 ag inactive
Cc1ccc(N=Cc2ccccc2O)cc1F	none
CC(C(=O)N1c2ccccc2CC1C)N1CCN(c2ccccn2)CC1 (stereo not given)	GPR151 ag 5.3 | GPR151 conf act inactive | GPR119 ag inactive
Cc1cccc2cc(CNCCO)c(N(C)Cc3cccs3)nc12	none

Screening data as filed in PubChem.
